Test results from PubChem BioAssay AID1209 (Sanford-Burnham Center for Chemical Genomics, 2008).
Screen size: about 190,000 compounds; about 810 (0.43%) were called active. Rule as the data show it: active = inhibition above about 50%; inactive = the rest. Only a selection was taken, and actives are over-represented in it overall.

target: Mannose-6-phosphate isomerase (Homo sapiens) (UniProt P34949); test: inhibitors of human PMI, primary screen, biochemical, fluorescence intensity, coupled assay (AID 1209); settings: purified PMI enzyme, at 20 µM, stronger effect = higher value;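 also: plate controls were DMSO vehicle for no effect and wells lacking substrate for full effect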
Sequence (P34949 whole entry, looked up): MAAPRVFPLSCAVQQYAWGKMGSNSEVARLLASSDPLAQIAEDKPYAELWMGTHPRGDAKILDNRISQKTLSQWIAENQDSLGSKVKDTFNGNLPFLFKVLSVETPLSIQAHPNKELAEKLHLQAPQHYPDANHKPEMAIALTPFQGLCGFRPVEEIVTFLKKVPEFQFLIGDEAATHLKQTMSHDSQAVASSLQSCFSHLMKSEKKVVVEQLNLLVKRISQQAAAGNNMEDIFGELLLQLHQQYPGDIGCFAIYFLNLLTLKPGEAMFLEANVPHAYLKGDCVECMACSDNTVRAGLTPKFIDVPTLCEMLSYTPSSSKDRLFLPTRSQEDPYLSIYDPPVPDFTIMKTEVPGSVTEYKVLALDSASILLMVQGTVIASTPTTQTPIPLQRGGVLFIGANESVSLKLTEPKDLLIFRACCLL

SMILES	inhibition
O=C(Nc1ccc(F)cc1)Nc1ccc(N2CCOCC2)c2nonc12	15.4% (inactive)
COc1ccnc(Oc2ccc(Cl)cc2)c1C#N	-5.9% (inactive)
Cc1cccnc1Nc1nc(-c2ccc(O)cc2)cs1	-10.5% (inactive)
COc1ccc(C(C(=O)NC2CCCC2)N(Cc2cccs2)C(=O)c2ccn[nH]2)cc1OC (stereo not given)	11.2% (inactive)
O=C(CCNC(=O)c1ccco1)Nc1ccc(Cl)cc1	4.4% (inactive)
CCC(OC(=O)c1cccs1)C(=O)NC1CCCCC1 (stereo not given)	3.4% (inactive)
O=C(Nc1cc(S(=O)(=O)N2CCOCC2)ccc1N1CCCCC1)c1cc(-c2ccccn2)nc2ccccc12	52.8% (active)
O=C(O)CC(=O)Nc1ccccc1C(=O)O	0.5% (inactive)
O=C(CSc1ccc(-c2ccc(Br)cc2)nn1)N1CCOCC1	-1.9% (inactive)
COc1ccc(NS(=O)(=O)c2ccc(N3CCCC3)c(NC(=S)Nc3cccc(S(=O)(=O)N(C)C)c3)c2)cc1	69.9% (active)
CC(C)(C)N(CC#CCC(O)(c1ccccc1)C1CCCC1)CCO (stereo not given)	30.4% (inactive)
CCCCn1c(SCC(=O)NCc2cccs2)nc2c1c(=O)n(C)c(=O)n2C	9% (inactive)
Cc1ccc(-n2[nH]c(C)c(C=Nc3ccc4[nH]c(=O)[nH]c4c3)c2=O)cc1	16.2% (inactive)
CCOC(=O)C1C(c2ccc(O)c(O)c2)NC(=S)NC1(O)C(F)(F)F (stereo not given)	61.7% (active)
Cc1ccc(C)c(NC(=O)CSc2nnc(C)c(=O)n2N)c1	-3% (inactive)
N#Cc1c(NC(=O)Cn2nc(C(F)(F)F)c3c2CCCC3)sc2c1CCC2	56.8% (active)
CN1/C(=C/c2cc[n+](C)c3ccccc23)C=Cc2ccccc21	70.7% (active)
CCCn1cc(CN2CCC(Cc3ccccc3)(C(=O)OCC)CC2)c(C)n1	5.2% (inactive)
CC1(C)Cc2nc3sc4c(=O)n(Cc5ccccc5)cnc4c3cc2CS1	-8.6% (inactive)
COc1ccc2ccccc2c1C1CC(=O)N2CN(C3CCCCC3)CSC2=C1C#N (stereo not given)	25.9% (inactive)
CCOC(=O)c1sc(/N=C/c2c(O)ccc3ccccc23)cc1C	58.3% (active)
Cc1ccc(NC(=O)NC(=O)N(C(C)C)S(C)(=O)=O)nc1	-7.9% (inactive)
Cc1cc(C)c(NC(=O)COC(=O)c2cccc3c2C(=O)c2ccccc2C3=O)c(C)c1	5.1% (inactive)
CCOC(=O)C1CCN(C(=O)c2c(-c3c(Cl)cccc3Cl)noc2C)CC1	9.4% (inactive)
O=C(COc1ccccc1Cl)NC(=S)Nc1ccc(CN2CCOCC2)cc1	17.4% (inactive)
OC1(c2ccc3ccccc3c2)CCN(Cc2ccccc2)C1 (stereo not given)	-11.8% (inactive)
Cc1ccc(-c2nnc(CSc3nc4cc5c(cc4cc3C)OCO5)o2)cc1	15.5% (inactive)

SMILES	inhibition
C=CCSc1nc2sc3c(c2c(=O)n1CC=C)CCc1ccccc1-3	10.5% (inactive)
O=C(O)CCN=Cc1c(O)c2ccccc2oc1=O	7.6% (inactive)
COc1ccc(N2CCC(CNC(=S)Nc3cccc(C)c3)C2)cc1 (stereo not given)	44.7% (inactive)
CC(C)NC(=O)C1CCN(C2CCN(Cc3nc4ccccc4s3)CC2)CC1	1.6% (inactive)
COc1cc(/C=N/Nc2ccc([N+](=O)[O-])cc2S(=O)(=O)N2CCOCC2)cc(OC)c1OC	-6.8% (inactive)
Oc1ccccc1/C=C/c1noc(-c2ccccc2O)n1	-7% (inactive)
Cc1ccc(OC(=O)c2cccc(C(=O)Oc3ccc(C)cc3)n2)cc1	11.1% (inactive)
Cc1ccc(S(=O)(=O)N2CCCCC2)cc1NC(=O)Nc1ccc(Cl)cc1Cl	13.8% (inactive)
COc1ccc(OCc2nnc(SCC(=O)N(C)Cc3ccccc3)n2N)cc1	50.1% (active)
Cc1ccc(-c2nnn(CC(=O)N(CC(=O)NC3CCCC3)c3ccc(F)c(Cl)c3)n2)o1	-4.8% (inactive)
Cc1cc(C)c(C#N)c(Cl)n1	21% (inactive)
Cc1sc(NC(=O)Nc2ccccc2)c(C(N)=O)c1C	53.1% (active)
CC(C)N(C(=O)Nc1ccc2nccnc2c1)C(C)C	65.4% (active)
Cc1cc(N/N=C/c2ccc(Cl)cc2)nc(NCc2ccccc2)n1	21.7% (inactive)
Cc1ccc(COc2ccc(Br)cc2/C=N/O)cc1	19.7% (inactive)
Cc1ccc(NCc2ccc(O)c3ncccc23)cc1	50.8% (active)
OC(CNCc1ccccc1Cl)C(F)(F)F (stereo not given)	5.4% (inactive)
COc1ccc(C(=O)CCN2CCN(c3ccccc3F)CC2)cc1	16.8% (inactive)
Cc1cc([N+](=O)[O-])nn1CCCC(=O)Nc1sc2c(c1C(N)=O)CCC(C)C2 (stereo not given)	9.5% (inactive)
COc1ccccc1NC(=O)Cc1csc(NC(=O)c2ccccc2)n1	5.9% (inactive)
O=C(CSc1nnnn1-c1cccc2ccccc12)NC(C(=O)O)(c1ccccc1)c1ccccc1	-9.3% (inactive)
COc1ccc(N2CCC(CNC(=O)Nc3ccc(Cl)cc3)C2)cc1 (stereo not given)	37% (inactive)
CC(=O)CC(C)=NCCN=C(C)CC(C)=O	-3.7% (inactive)
O=[N+]([O-])c1cc(Cl)c(O)c2ncccc12	51.7% (active)
CCOC(=O)c1ccc(N=C2NC(=O)CS2)cc1	10.2% (inactive)
COc1ccc(OC)c(S(=O)(=O)Nc2cccc(C(C)=O)c2)c1	4.2% (inactive)
Cc1ccc(NC(=S)Nc2cccc3cnccc23)cc1	80.1% (active)

SMILES	inhibition
NC(=O)c1c(-c2cccs2)csc1N	34.2% (inactive)
CCOC(=O)c1c(C)oc2c1c(C(c1ccccc1)N1CCOCC1)c(O)c1ccccc12 (stereo not given)	37% (inactive)
COc1cc(-c2nnco2)cc(OC)c1OC	15% (inactive)
Cc1cc(NC(=O)NC2(C(F)(F)F)Oc3ccc(Cl)cc3O2)no1 (stereo not given)	52% (active)
O=C1NC(=O)C(Nc2cccc3ccccc23)S1 (stereo not given)	-0.5% (inactive)
CCN1CCN(C(c2cccc(OC)c2)c2sc3nc(C)nn3c2O)CC1 (stereo not given)	2.4% (inactive)
CN(C)NC(=S)Nc1ccc2nc(-c3ccccn3)c(-c3ccccn3)nc2c1	-8.4% (inactive)
COc1cccc(NC(=S)Nc2cccnc2)c1	10.6% (inactive)
O=C(COC(=O)c1cccc(Cl)c1)NCCN1C(=O)CSC1=O	-6% (inactive)
CCCC[n+]1c(C)sc2ccc(C)cc21	61.6% (active)
CCOc1cc(CNc2ncn[nH]2)ccc1OCC(=O)NC(C)(C)C	7% (inactive)
COc1ccc(C2CN=NC23CCCc2ccccc2C3=O)cc1 (stereo not given)	3.1% (inactive)
CC(=O)c1ccc(NC(=S)N2CCN(CCN3C(=O)c4cccc5cccc(c45)C3=O)CC2)cc1	10.7% (inactive)
COc1ccc(OCCCNCCc2ccccc2)cc1	-2.5% (inactive)
COCCCNC(=S)N1CCN(c2ccc([N+](=O)[O-])cc2)CC1	5% (inactive)
CCn1c(C)c(CS(=O)(=O)c2ccccc2)[nH]c1=O	85.5% (active)
CCC(=O)Nc1ccc(OCc2nc3ccccc3s2)cc1	25% (inactive)
Cc1ccc(NC(=O)CSc2nnc(C)n2-c2ccccc2)cc1	-1.7% (inactive)
CS(=O)(=O)N(CC(=O)NCC1CCCO1)c1cccc([N+](=O)[O-])c1 (stereo not given)	-8.6% (inactive)
CC(C)(CO)NC(=O)CC1C(=O)NCCN1CC(c1ccccc1)c1ccccc1 (stereo not given)	-1.4% (inactive)
Oc1c(CN2CCOCC2)ccc2ccccc12	50.8% (active)
COc1cc(CNn2c(C)n[nH]c2=S)cc(Cl)c1OCc1ccccc1	16.3% (inactive)
Clc1nssc1=Nc1ccccc1	57% (active)
O=C1c2ccccc2C(=O)N1Cc1nc2ccccc2o1	-0.5% (inactive)
O=C(CN1CCN(Cc2ccccc2)CC1)Nc1ccc(-n2cnnn2)cc1	-1.5% (inactive)
CCCNc1nc2c(c(=O)n(C)c(=O)n2C)n1Cc1ccc(F)cc1	15.7% (inactive)
C/C(=N\O)C(=O)NCCN1CCCCC1	1.5% (inactive)

SMILES	inhibition
Brc1ccc(N=Cc2ccccn2)cc1	-9.1% (inactive)
O=C(c1cc(Cl)ccc1[N+](=O)[O-])N1CCc2ccccc2C1	7.8% (inactive)
COc1cc(C(c2sc3nc(C)nn3c2O)N2CCc3ccccc3C2)cc(OC)c1OC (stereo not given)	11.5% (inactive)
NC(=O)c1ccc(C(=O)c2ccc([N+](=O)[O-])cc2)cc1	-7.1% (inactive)
CCOC(=O)NC(=O)/C(C#N)=C\c1ccccc1	52.6% (active)
COc1cccc(N(C(=O)Cn2nnc3ccccc32)C(C(=O)NCc2ccco2)c2cccnc2)c1 (stereo not given)	1.5% (inactive)
COc1ccccc1N1C(=N)S/C(=C\c2ccc(-c3ccccc3C(=O)O)o2)C1=O	-36.9% (inactive)
O=C(CSc1ccc2c(c1)OCCO2)Nc1cccc(S(=O)(=O)N2CCCCC2)c1	12.6% (inactive)
CCCn1nnnc1NC(=O)c1cc(Cl)ccc1Cl	13.1% (inactive)
Cc1c(Cc2ccccc2)c(=O)oc2c(CN(C)C)c(O)c(Cl)cc12	1.2% (inactive)
COc1ccc(NC(=O)c2ccc3c(c2)NC(=O)CS3)cc1S(=O)(=O)Nc1ccc(Br)cc1	54.5% (active)
Cc1ccc(S(=O)(=O)/N=C2/C=C(Sc3ncn[nH]3)C(=O)c3ccccc32)cc1	101% (active)
Cc1ccc(C)c(N(CC(=O)N/N=C/c2ccc(-c3ccc([N+](=O)[O-])cc3)o2)S(=O)(=O)c2ccccc2)c1	10.6% (inactive)
O=C(Nc1nc2c(s1)CCCC2)c1nn(Cc2ccccc2)c(=O)c2ccccc12	0.4% (inactive)
CC1CC1C(=O)Nc1cc(S(=O)(=O)N2CCOCC2)ccc1N1CCCC1 (stereo not given)	-3.9% (inactive)
CCC(=O)n1nc(-c2cccnc2)nc1NCc1ccc(OC)cc1	8.8% (inactive)
C[C@H]1CN=C2N(CCNC(=O)CCC3CCCCC3)[C@H](Cc3ccc(O)cc3)CN21	2.5% (inactive)
Cc1ccc(Nc2cc(-n3nc(C)cc3C)ncn2)c(C)c1	-0.1% (inactive)
CN=c1scc(-c2ccccc2F)n1/N=C(\C)c1cccnc1	-9.3% (inactive)
CC1(C)CC(=O)c2sc(NC(=O)c3ccc4ncsc4c3)nc2C1	-7.8% (inactive)
CSc1ccc(-c2nc(O)c3cnccn23)cc1	-16.4% (inactive)
Cc1ccc2cc(C=O)c(Cl)nc2c1	37.4% (inactive)
COc1ccc2c(c1)C(=O)N(c1ccccc1C)C(=O)C2(C)C	-9.2% (inactive)
COc1ccc(NS(=O)(=O)c2ccc(OCC(=O)N3CCOCC3)cc2)cc1	10.6% (inactive)
